# Results filed as inconclusive are left out. A call without a number means that no potency is given here. Values without a mark were called inactive. Calls of active or inactive are those of the source. Calls come from the whole dose curve; as a rule, active = well fitted inhibition curve with a large enough effect; inconclusive = small, poorly fitted or top-dose-only effect; inactive = flat fitted curve, though single readings scatter.
# Legend:
# JCK = experiment: qHTS profiling for inhibitors of Plasmodium falciparum proliferation (AID 504749); note: potency is the fitted concentration of half-maximal effect; settings: P. falciparum in erythrocytes, SYBR Green DNA, 72 h; series mostly up to 28.7 µM
# Outline: (§1)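 Parasite proliferation within erythrocytes, 72 h exposure. Endpoint: SYBR Green I fluorescence after overnight lysis at room temperature. Controls: 0.29 uM artemisinin, DMSO.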
# N140 = experiment: as above; settings: P. falciparum in erythrocytes, SYBR Green DNA, 72 h; series mostly up to 28.7 µM
# Outline: as §1
# P93_24 = experiment: as above; settings: P. falciparum in erythrocytes, SYBR Green DNA, 72 h; series mostly up to 28.7 µM
# Outline: as §1
# P94_40 = experiment: as above; settings: P. falciparum in erythrocytes, SYBR Green DNA, 72 h; series mostly up to 28.7 µM
# Outline: as §1
# PAD = experiment: as above; settings: P. falciparum in erythrocytes, SYBR Green DNA, 72 h; series mostly up to 28.7 µM
# Outline: as §1
# PC15 = experiment: as above; settings: P. falciparum in erythrocytes, SYBR Green DNA, 72 h; series mostly up to 28.7 µM
# Outline: as §1
# PC26 = experiment: as above; settings: P. falciparum in erythrocytes, SYBR Green DNA, 72 h; series mostly up to 28.7 µM
# Outline: as §1
# PC49 = experiment: as above; settings: P. falciparum in erythrocytes, SYBR Green DNA, 72 h; series mostly up to 28.7 µM
# Outline: as §1
# SC27B = experiment: as above; settings: P. falciparum in erythrocytes, SYBR Green DNA, 72 h; series mostly up to 28.7 µM
# Outline: as §1
# TAB109 = experiment: as above; settings: P. falciparum in erythrocytes, SYBR Green DNA, 72 h; series mostly up to 28.7 µM
# Outline: as §1
# TAB113 = experiment: as above; settings: P. falciparum in erythrocytes, SYBR Green DNA, 72 h; series mostly up to 28.7 µM
# Outline: as §1
# TAB165 = experiment: as above; settings: P. falciparum in erythrocytes, SYBR Green DNA, 72 h; series mostly up to 28.7 µM
# Outline: as §1
# W2 = experiment: as above; settings: P. falciparum in erythrocytes, SYBR Green DNA, 72 h; series mostly up to 28.7 µM
# Outline: as §1
# CRL-7250 = normal cell line; experiment: Cytotoxic Profiling of Annotated Libraries Using Quantitative High-Throughput Screening (AID 1296008); settings: Five cell lines viability, CellTiter-Glo ATP luminescence, 48-72 h; active compounds read low
# Outline: (§2)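 Compounds were pin-transferred onto cells and incubated 48 or 72 hr at 37 degree Celsius, 95% humidity. CellTiter-Glo was added, plates sat 10 min at room temperature, then ATP-coupled luminescence was imaged as the viability read-out.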
# HEK293 = experiment: as above; settings: Five cell lines viability, CellTiter-Glo ATP luminescence, 48-72 h; active compounds read low
# Outline: as §2
# HaCat = experiment: as above; settings: Five cell lines viability, CellTiter-Glo ATP luminescence, 48-72 h; active compounds read low
# Outline: as §2
# KB-3-1 = experiment: as above; settings: Five cell lines viability, CellTiter-Glo ATP luminescence, 48-72 h, active compounds read low
# Outline: as §2
# NIH3T3 = experiment: as above; settings: Five cell lines viability, CellTiter-Glo ATP luminescence, 48-72 h; active compounds read low
# Outline: as §2
# Note: nearly all actives have a fitted effect of over 60% in size.
Structure (SMILES),Potency (JCK),Potency (N140),Potency (P93_24),Potency (P94_40),Potency (PAD),Potency (PC15),Potency (PC26),Potency (PC49),Potency (SC27B),Potency (TAB109),Potency (TAB113),Potency (TAB165),Potency (W2),max response (CRL-7250) [%],max response (HEK293) [%],max response (HaCat) [%],max response (KB-3-1) [%],max response (NIH3T3) [%],outcome (NIH3T3),outcome (CRL-7250)
Cn1c([N+](=O)[O-])cnc1COC(N)=O,inactive,inactive,inactive,inactive,inactive,inactive,inactive,inactive,inactive,inactive,inactive,inactive,inactive,-9.26,2.06,-19.4,-4.93,2.03,,
CCN(CC)CCOC(=O)C(c1ccccc1)c1ccccc1,inactive,inactive,inactive,inactive,inactive,inactive,inactive,inactive,inactive,inactive,inactive,inactive,7.57 µM (active),4.76,-4.53,-2.12,0.686,-4.35,,
Cc1ccsc1/C=C/C1=NCCCN1C,,,,,,,,,,,,,,3.4,-1.17,3.54,,,inactive,
NNc1nnc(NN)c2ccccc12,inactive,inactive,inactive,inactive,inactive,inactive,inactive,inactive,inactive,inactive,inactive,inactive,,4.89,-11.7,3.01,-5.02,,inactive,
O=c1[nH]c2cc(C(F)(F)F)c(N3CCOCC3)cc2n(CP(=O)(O)O)c1=O,inactive,inactive,inactive,inactive,inactive,inactive,inactive,inactive,inactive,inactive,inactive,inactive,inactive,,2.88,2.4,8.61,,inactive,inactive
Cc1cc(C)nc(NS(=O)(=O)c2ccc(N)cc2)n1,inactive,inactive,inactive,inactive,inactive,inactive,inactive,inactive,inactive,inactive,inactive,inactive,inactive,-8.07,3.16,3.39,-0.934,,inactive,
Cc1ncc(CO)c(CN)c1O,inactive,inactive,,inactive,,inactive,inactive,inactive,inactive,inactive,inactive,inactive,,-0.831,-5.62,-4.24,-2,,inactive,
O=C(CN1CCNCC1)NC1CCCCC1,inactive,inactive,inactive,inactive,inactive,inactive,inactive,inactive,inactive,inactive,inactive,inactive,inactive,-5.07,-4.92,0.716,2.43,,inactive; activator,
NC(=O)CC[C@@H](N)C(=O)O,inactive,inactive,,inactive,inactive,inactive,inactive,inactive,inactive,inactive,inactive,inactive,inactive,-0.379,-7.81,-14.8,-2.46,0.058,,
CC(=O)NCc1c(I)c(NC(C)=O)c(I)c(C(=O)O)c1I,11.2 µM (active),inactive,inactive,inactive,inactive,inactive,inactive,0.005 µM (active),inactive,inactive,inactive,inactive,inactive,3.86,-1.82,-5.93,5.09,-4.33,,
CCOc1ccc(C(=O)OCCN(CC)CC)cc1,inactive,inactive,inactive,inactive,inactive,inactive,inactive,inactive,inactive,inactive,inactive,inactive,inactive,-0.597,1.58,-25.1,-3.59,-1.32,,
CCc1cccc(CC)c1NC(=O)CN(CC(=O)O)CC(=O)O,inactive,inactive,inactive,inactive,inactive,inactive,inactive,inactive,inactive,inactive,inactive,inactive,inactive,-19.6,-1.81,-2.45,-15.5,-0.454,,
CC(C)CCCC(C)CCCC(C)CCCCC(C)CCCC(C)CCCC(C)C (centres undefined),inactive,inactive,inactive,,inactive,inactive,inactive,inactive,inactive,inactive,inactive,inactive,inactive,,-6.17,-19.8,12.8,-1.47,,inactive

# Source: PubChem BioAssay (NCATS)
